Test results: PubChem BioAssay AID434970 (Sanford-Burnham Center for Chemical Genomics, 2010)
In all, about 11,000 compounds went through this assay and about 310 (2.8%) were called active. Cut-off read from the data, not from the text of the source: active = activity change below about -85%; inactive = the rest. What follows is part of a selection rich in actives, with near analogues and random picks from the rest.

What follows are compounds tested on intestinal alkaline phosphatase [Mus musculus] (assay: activators of mouse IAP, confirmation, biochemical, luminescence, single concentration (AID 434970)). Conditions: purified mouse IAP, CDP-Star luminescence, 30 min, at 10 µM; activation factor: measured here: IAP activation factor, stronger effect = higher value; activity change, negative = activation: stronger effect = lower value.

Structure (SMILES) | activation factor | activity change, negative = activation
CCOC(=O)c1ccc(N2CCN(c3ccc(F)cc3)CC2)c(NC(=O)Nc2cccc(OC)c2)c1 | 1.55 | -55% (inactive)
Cc1cccc(OCCCSc2nc3ccccc3[nH]2)c1 | 1.13 | -12.6% (inactive)
C[C@H](CO)N1C[C@H](C)[C@@H](CN(C)C(=O)Nc2ccccc2)Oc2ccc(NC(=O)Nc3ccccc3)cc2C1=O | 2.23 | -123% (active)
COc1ccc(Cl)cc1NC(=S)NCCSc1ccc(C)cc1 | 1.43 | -42.5% (inactive)
CCOc1ccccc1NC(=O)N1CCC(NC(=O)c2cccc(C)c2)CC1 | 0.98 | 2% (inactive)
O=C(Nc1ccc(Cl)c(Cl)c1)Nc1ccc(Br)cc1F | 2.24 | -124% (active)
C#CCOCCOCCOCCNc1nc(N2CCN(C(=O)CCCCCCCCCCNC(=O)Cn3cc(CCCCCN)nn3)CC2)nc(N2CCN(C(=O)CCCCCCCCCCNC(=O)Cn3cc(C[C@@H](C)O)nn3)CC2)n1 | 2.22 | -122% (active)
Cc1ccc(NC(=O)CCn2nc(C)cc2C)cc1 | 1.12 | -11.6% (inactive)
Cc1ccc(CC(NC(=O)C2CCCCC2)C(=O)O)cc1 (stereo not drawn) | 1.07 | -6.55% (inactive)
CC1(C)Cc2c(sc3c2C2=NCCN2C=N3)CO1 | 0.94 | 5.95% (inactive)
COc1ccc(C2CC(c3ccccc3Br)=NN2c2ccc(S(N)(=O)=O)cc2)cc1 (stereo not drawn) | 1.27 | -26.8% (inactive)
CC(C)c1ccc(NC(=S)NC2CCCCCC2)cc1 | 1.39 | -38.9% (inactive)
O=C(c1cccs1)[C@@H]1[C@@H]2C(=O)N(Cc3ccc4c(c3)OCO4)C(=O)[C@@H]2C2c3ccccc3C=CN21 (stereo partly drawn) | 0.569 | 43.1% (inactive)
CC1CCCN(C(=O)C2(NC(=O)Nc3cccc(F)c3)CCCCC2)C1 (stereo not drawn) | 1.81 | -81.1% (inactive)
Fc1ccc(OCc2nn3cnnc3s2)cc1 | 0.923 | 7.75% (inactive)
Cc1ccc(C)c(NS(=O)(=O)c2ccc3[nH]c(=O)oc3c2)c1 | 0.111 | 88.9% (inactive)
O=C(CCS(=O)(=O)c1cccc2nonc12)Nc1cccc2c1CCCC2 | 0.972 | 2.85% (inactive)
Oc1ccccc1C1=NOC(O)(C(F)F)C1 (stereo not drawn) | 0.928 | 7.2% (inactive)
Cn1cccc1C(=O)OCC(=O)Nc1ccc2c(c1)CCC2 | 1.05 | -5.05% (inactive)
CCOc1ccc(NC(=O)CC(c2ccccc2)c2ccc(F)cc2)cc1 (stereo not drawn) | 1.44 | -43.6% (inactive)
Cc1cc(C)cc(NC(=O)Nc2ccc(-n3ccc(C(F)(F)F)n3)cc2)c1 | 2.36 | -136% (active)
CCOC(=O)c1c(C)[nH]c(C(=O)COC(=O)C2CC(=O)N(Cc3ccccc3)C2)c1C (stereo not drawn) | 0.964 | 3.55% (inactive)
COc1ccc(CNC(=O)C(C)n2ccc3cc(S(=O)(=O)N4CCCCCC4)ccc32)cc1 (stereo not drawn) | 1.91 | -90.9% (inactive)
COc1ccc(OC)c(NC(=O)C2C3CCC(C3=C(C)C)C2C(=O)O)c1 (stereo not drawn) | 0.891 | 10.9% (inactive)
CCC(NC(=S)NCc1ccc(F)cc1)c1ccc(C(C)C)cc1 (stereo not drawn) | 1.39 | -38.5% (inactive)

Structure (SMILES) | activation factor | activity change, negative = activation
O=C(Nc1cccn(Cc2ccccc2)c1=O)NC1CCCCC1 | 0.945 | 5.5% (inactive)
O=C(CC1CCCC1)Nc1nnc(C2CC2)s1 | 0.933 | 6.65% (inactive)
O=C(O)CCN(CCC(=O)O)c1ccccc1 | 1.02 | -1.9% (inactive)
C=CCn1c(C)cc(C(=O)COC(=O)COc2ccccc2C#N)c1C | 0.919 | 8.05% (inactive)
O=C(C[C@H]1C[C@H](C(=O)N2CCOCC2)[C@@]2(CCC3CCCC3)c3[nH]c4cc(-c5ccco5)ccc4c3CCN2C1=O)NCCc1ccccn1 | 1.17 | -17.2% (inactive)
Cc1cccc(CN2CCC(CNC(=O)Nc3ccc(F)c(Cl)c3)CC2)c1 | 2.15 | -115% (active)
CC(C)c1ccc(NC(=O)NC(C)c2ccc3c(c2)OCO3)cc1 (stereo not drawn) | 3.31 | -231% (active)
Cc1cc(NCCCn2ccnc2)n2c(nc3ccccc32)c1C#N | 1.02 | -2.25% (inactive)
CC(NC(=O)Nc1ccc(Cl)cc1)c1ccccc1 (stereo not drawn) | 2.11 | -111% (active)
O=C(Nc1ccc(OC(F)F)cc1)Nc1cccc(C(F)(F)F)c1 | 1.99 | -99.2% (active)
O=C(Nc1cccc(-c2cccc(Cl)c2)c1)C1CCN(C2CCC2)CC1 | 3.94 | -294% (active)
Cc1cccc(C)c1NC(=O)CS(=O)CC(=O)NC1CCCc2ccccc21 (stereo not drawn) | 1.11 | -11.2% (inactive)
CCOc1ccc(CCNC(=O)c2cc(-c3ccccc3)c(N3CCOCC3)s2)cc1 | 2.1 | -110% (active)
CCOC(=O)c1ccc(NC(=O)C2CCN(S(=O)(=O)CC)CC2)cc1 | 0.952 | 4.8% (inactive)
Fc1ccc2[nH]c3c(NCc4ccccc4)ncnc3c2c1 | 2.25 | -125% (active)
CC1CN(c2nc3c(c(=O)n(Cc4ccc(Cl)c(Cl)c4)c(=O)n3C)n2C)CC(C)O1 (stereo not drawn) | 1.01 | -0.8% (inactive)
COc1cc(NC(=O)NCC2CCN(Cc3ccccc3F)CC2)cc(OC)c1 | 2.67 | -167% (active)
O=C(Nc1cccc(F)c1)c1ccccc1 | 1.01 | -0.8% (inactive)
CC(C)(C)OC(=O)N[C@@H](Cc1ccccc1)c1nnc(SCC(=O)O)o1 | 0.956 | 4.4% (inactive)
C#CCOCCOCCOCCNc1nc(N2CCN(C(=O)CCCCCCCCCCNC(=O)Cn3cc(C[C@@H](C)O)nn3)CC2)nc(N2CCN(C(=O)CCCCCCCCCCNC(=O)[C@H](CCCCN)n3cc(C[C@@H](C)CC)nn3)CC2)n1 | 2.76 | -176% (active)
Cc1nn(C/C(C#N)=N\O)c(C)[n+]1N | 0.961 | 3.9% (inactive)
COc1ccc(NC(=O)Nc2ccc3c(c2)C(=O)N([C@H](C)CO)C[C@H](C)[C@@H](CN(C)C(=O)NC2CCCCC2)O3)cc1 | 1.64 | -64% (inactive)
Cc1nn(Cc2ccc(Cl)c(Cl)c2)c(C)c1NC(=O)c1cn(-c2ccccc2)nc1-c1ccccc1 | 2.62 | -162% (active)
COc1ccc2[nH]c3c(c2c1)CCN1C(=O)C(CC(=O)NCCCN(C)C)C[C@H](C(=O)N(C(C)C)C(C)C)[C@@]31C (stereo partly drawn) | 1.14 | -13.9% (inactive)
O=C(Cn1cc(C(=O)c2ccco2)c2ccccc21)NCc1ccco1 | 0.907 | 9.3% (inactive)

Structure (SMILES) | activation factor | activity change, negative = activation
O=C(CSc1nnc(C2CC2)n1Cc1ccccc1)N1CCN(S(=O)(=O)c2ccccc2)CC1 | 1.04 | -4.25% (inactive)
O=C(Nc1ccc(F)c(Cl)c1)C1CC(=O)n2c(nc3ccccc32)N1 (stereo not drawn) | 2.42 | -142% (active)
[N-]=[N+]=CC(=O)CCCN1C(=O)c2ccccc2C1=O | 1.09 | -9.05% (inactive)
CCOC(=O)c1sc(NC(=O)Nc2ccccc2Cl)cc1C | 1.89 | -89.1% (inactive)
COc1ccc(CN2CCC(n3nccc3NC(=O)CCc3ccccc3)CC2)c(C)c1C | 1.6 | -60% (inactive)
C#CCOCCOCCOCCNc1nc(N2CCN(C(=O)[C@H](Cc3cc4ccccc4[nH]3)n3cc([C@@H](N)CC(C)C)nn3)CC2)nc(N2CCN(C(=O)[C@H](Cc3cc4ccccc4[nH]3)n3cc([C@@H](N)CC(C)C)nn3)CC2)n1 | 1.61 | -60.9% (inactive)
O=C(Nc1nccs1)C1CC2CCC1C2 (stereo not drawn) | 1.01 | -0.6% (inactive)
NC1=NC2(CCCCC2)N(c2ccc(F)cc2)C(N)=N1 | 0.95 | 4.95% (inactive)
COc1ccc(C(c2nnnn2CS(=O)(=O)c2ccc(C)cc2)N2CCN(c3ncccn3)CC2)cc1 (stereo not drawn) | 0.922 | 7.75% (inactive)
Cc1cc(Cn2nc(-c3ccccc3)cc2C(=O)NCc2cccc(C(F)(F)F)c2)on1 | 2.25 | -125% (active)
COc1ccc2cc(C[C@@H]3CC[C@@H](CO)O3)ccc2c1 | 1.04 | -4.15% (inactive)
CC[C@H](C)[C@@H](C(=O)NCCCCCCCCCCC(=O)N1CCN(C(=O)OC(C)(C)C)CC1)n1cc(CCCCCNC(=O)OC(C)(C)C)nn1 | 1.52 | -51.8% (inactive)
COc1ccc(C2CC(c3cccc(C(F)(F)F)c3)=NN2c2ccc(S(N)(=O)=O)cc2)cc1 (stereo not drawn) | 1.51 | -50.8% (inactive)
COc1ccc(N2CCN(C(=O)Nc3cccc(C(F)(F)F)c3)CC2)cc1 | 1.14 | -14.2% (inactive)
Cn1cc(C(=O)c2ccccc2)cc1-c1nc2ccccc2n1C | 1.13 | -13.2% (inactive)
Cc1c(C(=O)N2CCN(c3ncccn3)CC2)sc2nc3n(c(=O)c12)CCCC3 | 1.11 | -11.4% (inactive)
COC(=O)c1ccccc1NC(=O)CN(CCc1ccccc1)S(C)(=O)=O | 1.04 | -3.75% (inactive)
COc1ccccc1C(CC(=O)Nc1ccc(Cl)cc1)c1ccc(OC(C)C)cc1 (stereo not drawn) | 1.91 | -90.9% (active)
CCCCSCCCNC(=O)Nc1ccc(CC)cc1 | 1.39 | -38.9% (inactive)
CN(C)CCCNC(=O)C[C@H]1C[C@H](C(=O)N2CCCCC2)[C@@]2(CCc3ccccc3)c3[nH]c4cc(CCC(=O)N(C)C)ccc4c3CCN2C1=O | 1.1 | -10.1% (inactive)
Cc1ccc(NC(=O)N/C=C/c2ccccc2)cc1 | 1.56 | -55.5% (inactive)
COc1ccc(OC)c(S(=O)(=O)N2CCC(C(=O)NC(C)c3ccccc3)CC2)c1 (stereo not drawn) | 1.03 | -3.4% (inactive)
CC[C@]12c3[nH]c4cc(CCC(=O)N(C)C)ccc4c3CCN1C(=O)[C@@H](CC(=O)NC/C=C(\C)CCC=C(C)C)C[C@@H]2C(=O)N1CCN(C(=O)C2CC2)CC1 | 1.09 | -9.3% (inactive)
CCOC(=O)C1=CN(Cc2cccc(F)c2)S(=O)(=O)NC1c1ccc(Br)cc1F (stereo not drawn) | 0.921 | 7.85% (inactive)
